# G9a block: G9a (human) methyltransferase inhibition; Q96KQ7; G9a H3K9 monomethylation, AlphaScreen, 2 h; Potency, µM (highest dose often 102 µM), hits mostly inhibitors; hit rate 8.8% among 350,000; AID 504332; note: nearly all actives have a fitted effect of over 75% in size
# Target sequence (Q96KQ7 913-1193 limits assumed): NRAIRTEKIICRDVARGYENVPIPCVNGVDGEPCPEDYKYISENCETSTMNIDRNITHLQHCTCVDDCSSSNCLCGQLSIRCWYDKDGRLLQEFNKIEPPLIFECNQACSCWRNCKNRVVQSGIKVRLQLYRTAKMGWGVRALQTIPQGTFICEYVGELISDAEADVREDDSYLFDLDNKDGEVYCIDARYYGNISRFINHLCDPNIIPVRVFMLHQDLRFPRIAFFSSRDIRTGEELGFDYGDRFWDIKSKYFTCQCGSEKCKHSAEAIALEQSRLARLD
#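 G9a (20 nM) preincubated 15 min RT with compounds, then 500 nM biotinylated H3K9 peptide and 20 uM SAM added; 2 h RT reaction. Monomethyl-H3K9 product detected by AlphaScreen with anti-H3K9me1 antibody, streptavidin donor and anti-rabbit IgG acceptor beads.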
# 12-LOX inh: ALOX12 (human) lipoxygenase inhibition | hit rate 1.1% among 580,000 | Potency, µM (series often up to 108 µM), hits mostly inhibitors | P18054 | purified 12hLO, xylenol orange hydroperoxide absorbance | AID 1671190
#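 Hydroperoxide product was detected by ferrous iron/xylenol orange as the 573 to 405 nm absorbance ratio. Arachidonic acid at 40 uM (final) was turned over for 30 min at room temperature by 150 nM human 12hLO, pH 7.0 Hepes buffer, after 15 min compound preincubation.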
# Sfp inh: Sfp phosphopantetheinyl transferase inhibition. Q9F4F7. hit rate 3.5% among 310,000. AID 1490. Potency, µM, most hits filed as inhibitors. Biochemical Sfp PPTase activity, qHTS;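 note: the enzyme is Sfp with the accession as filed and its product quenches rhodamine fluorescence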
#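 Reaction rates are the 30-min fluorescence difference (ex 525, em 598 nm) in wells containing 15 nM Sfp, 5 uM rhodamine-CoA and 12.5 uM BHQ-2-YbbR at pH 7.6 with 10 mM MgCl2.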
# HP1b chromo inh: HP1-beta chromodomain-methylated histone interaction inhibition; P83916; AlphaScreen HP1-beta / biotin-H3K9me3 peptide binding; Potency, µM (titrated, usually from 114 µM), most hits filed as inhibitors; hit rate 0.56% among 390,000; note: nearly all actives have a fitted effect of over 70% in size
# Target sequence (P83916 whole entry, looked up): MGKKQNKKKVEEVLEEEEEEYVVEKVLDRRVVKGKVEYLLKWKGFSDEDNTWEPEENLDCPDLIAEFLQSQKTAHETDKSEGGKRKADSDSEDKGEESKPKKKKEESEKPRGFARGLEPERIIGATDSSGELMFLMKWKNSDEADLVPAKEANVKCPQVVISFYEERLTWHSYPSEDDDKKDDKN
#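 HP1-beta protein (50 nM final) preincubated 30 min at room temperature with biotinylated H3(1-18)K9me3 peptide (50 nM) in PBS pH 7.4, 0.01% Tween-20, then compound added for 30 min. AlphaScreen streptavidin donor/nickel chelate acceptor beads (10 ug/mL final), 30 min dark, luminescence read.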
# BAZ2B block: BAZ2B (human) inhibition; hit rate 4.4% among 360,000; Potency, µM (series often up to 114 µM), actives largely listed as inhibitors; Q9UIF8; AlphaScreen BAZ2B-H3K14Ac peptide displacement; note: nearly all actives have a fitted effect of over 60% in size
#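 Multi-concentration screen (max 110 uM) measuring displacement of acetylated histone H3 peptide from BAZ2B by AlphaScreen, using 50 nM protein, 50 nM peptide and 10 ug/mL streptavidin donor plus Ni-chelate acceptor beads.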
# JMJD2A Tudor: blocks the human JMJD2A Tudor domain; O75164; Potency, µM (doses to about 114 µM), actives largely listed as inhibitors; hit rate 4.4% among 390,000; AlphaScreen JMJD2A-Tudor / H3K4me3 peptide binding; note: nearly all actives have a fitted effect of over 50% in size
# A number is an active result; n = inactive; u = inconclusive; x = no result shown; [ ] = dose if it differs, or a comment. Hits are enriched below; roughly 8.7% of the tested compounds scored in any of these assays. Calls come from the whole dose curve; as a rule, active = well fitted curve in the direction sought with a large enough effect; inconclusive = small, poorly fitted or top-dose-only effect, or another doubt; inactive = no such curve, though single readings can be large; an effect the other way counts as inactive or inconclusive.
SMILES,G9a block,12-LOX inh,Sfp inh,HP1b chromo inh,BAZ2B block,JMJD2A Tudor
C=CCNc1nc(C(=O)OCC(=O)NCc2cccc(Cl)c2)cs1,n[12.7 µM],u,x,n,n,n
COCCN1CCCCC(CC(=O)Nc2cc(C)c(Cl)cc2OC)C1=O (centres undefined),x,n,x,x,x,x
CCN(CC)CCCNC(=O)CCC(=O)NNc1nc2ccccc2c2nc(C)nn12,n,n,n,n,u,n
CC(=O)c1cccc(S(=O)(=O)Nc2cccnc2)c1,45µM,8.9µM,n,n,n,n
CCNC(=S)N/N=C(\C)c1ccc(N2CCOCC2)cc1,n,u,n,n,n,n
O=C(NNC1=NS(=O)(=O)c2ccccc21)c1ccc([N+](=O)[O-])cc1,35µM,n,n,n,n,n
O=C(CCC(=O)Nc1ccc(F)cc1)N/N=C/c1ccc(O)cc1O,n,n,n,n,n,n
O=C(COC(=O)/C=C/c1ccco1)Nc1cccc([N+](=O)[O-])c1,u,n,32µM,n,u,n
O=C1CC(c2ccco2)CC2=C1C(c1ccccc1)n1nc(C(F)(F)F)nc1N2 (centres undefined),u,u,10µM,n,n,n
C=CCn1c(SCC(=O)NC2CCCC2)nnc1-c1cccnc1,x,n,n,n,n,n
O=C(NCCc1ccccc1)N1CCCCC1c1nc(CCOCC2CC2)no1 (centres undefined),x,n,x,x,x,x
CCOc1ccc2nc3cc(NCc4ccc(OC)cc4)ccc3c(N)c2c1,35.5µM,x,31.6µM,n,u,u
Oc1ccc(N=Nc2nc(-c3ccccc3)c(-c3ccccc3)[nH]2)cc1,20µM,u,n,n,11µM,22µM
O=C(Nc1ccc2c(c1)OCCO2)NC1(C(F)(F)F)Oc2ccccc2O1,2µM,u,u,n,n,u
CCCCc1ccc(NS(=O)(=O)c2cc3c4c(c2)CC(=O)N4CCC3)cc1,n,u,x,n,n,n
NC(=S)NN=Cc1nccc2ccccc12,x,u,x,n,x,17.8µM
CCCN1C(=O)C(CC(=O)N2CCCC(C)C2)Sc2ncccc21 (centres undefined),x,n,x,x,x,x
CCCSc1nc(O)c(C(c2ccc(OC)c(O)c2)c2c(O)nc(SCCC)n(C)c2=O)c(=O)n1C,10µM,u,u,n,n,n
Cc1ccc2c(C)c(CCC(=O)N3CCC(C(=O)N4CCCCC4)CC3)c(=O)oc2c1,x,n,x,x,x,x
COC(=O)c1ccc(/C=C(\C#N)c2nc3ccccc3s2)cc1,n,u,n,n,n,n
CC1(c2cccnc2)N(CC2CC2)C(=O)OC12CCN(C(=O)c1ccccc1)CC2 (centres undefined),x,n,x,x,x,x
Cc1ccc2nc(SCC(=O)Nc3cccc([N+](=O)[O-])c3)[nH]c2c1,n,n,n,n,u,u
COc1ccc(Nc2nc(C(=O)OCC(=O)c3ccccc3)cs2)cc1,x,n,x,x,x,x
CC(=O)c1ccc(-c2ccc(C(=O)NCC3CCCO3)o2)cc1 (centres undefined),79µM,n,x,n,n,n
CC1CC(C)CN(Cc2nc(N)nc(Nc3ccc4ccccc4c3)n2)C1 (centres undefined),n,n,n,n,50.1µM,n[11.4 µM]
SMILES,G9a block,12-LOX inh,Sfp inh,HP1b chromo inh,BAZ2B block,JMJD2A Tudor
COCCNC(=O)NC(=O)COC(=O)c1ccc(COc2ccc3c(C)cc(=O)oc3c2)cc1,x,n,x,x,x,x
COc1ccccc1NC(=O)c1c(NCc2sccc2C)sc2c1CCCCC2,10µM,u,x,u,32µM,45µM
Cc1cccn2c(=O)c(C=O)c(Nc3ccccc3)nc12,45µM,x,n,n,n,n
O=C(O)c1cc(=O)c2c(Cl)cc(Cl)cc2[nH]1,n[12.7 µM],u,u,n,x,50.1µM
COc1ccc(-c2c(C#Cc3ccc(N(C)C)cc3)c3ccccc3n2C)cc1,x,u,x,u,x,56µM
O=c1cc(C(F)(F)F)[nH]c2ccccc12,n,n,n,n,n,n
O=C(NCc1ccco1)c1nc2ccccc2s1,n[12.7 µM],n,n,n,n,n
COCCCNC(=S)N/N=C/c1cccc(OC)c1O,x,n,n,n,6.3µM,u
c1ccc(CNc2nc3ccccc3n3cnnc23)nc1,44.7µM,n,n,n,n,n
CCOc1ccc(-c2nnc(SCc3nc4ccccc4[nH]3)n2N)cc1,u,n,n,n,u,89.1µM
C=CCc1cccc([C@@H]2[C@@H](C)CC[C@H]3C(=O)N4[C@@H](c5cc(OC)c(OC)c(OC)c5)c5[nH]c6ccccc6c5C[C@H]4C(=O)N23)c1,50µM,x,n,x,u,x
c1ccc(Nc2nc3ccccc3o2)cc1,n[12.7 µM],n,n,n,n,n
N#Cc1nc(COc2ccc(Cl)cc2)oc1N1CCCCCC1,u,u,n,n,11.2µM,u
